Experiment [1] has as its target Pyruvate kinase PKM (Homo sapiens) (UniProt P14618). As to the kind of experiment: qHTS Assay for Activators of Human Muscle Pyruvate Kinase (AID 954; active = well fitted curve in the direction sought with a large enough effect, not every such curve was filed as active). Conditions: purified human muscle pyruvate kinase, luciferase-coupled luminescence, 1 h; series mostly up to 57.5 µM. In outline:
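A coupled luminescent readout tracked ATP made from ADP by purified PKM2. Final conditions included 0.1 nM enzyme, PEP and ADP at 0.5 and 0.1 mM, pH 7.2 imidazole buffer with BSA, and a one-hour room-temperature reaction.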

For experiment [2], the target named is Alpha-galactosidase (Coffea arabica) (UniProt Q42656). Kind of experiment: Counterscreen for Glucocerebrosidase Inhibitors: qHTS Assay for Coffee Bean alpha-Galactosidase at pH 4.5 (AID 957). Conditions: purified coffee bean alpha-galactosidase, fluorogenic substrate; series mostly up to 76.9 µM. A digest of the protocol: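 Fluorogenic read-out: 4-methylumbelliferone at Ex 365/Em 440 nm after NaOH/glycine stop (pH 10). Enzyme 2 nM, 4-MU-alpha-galactoside 80 uM, citrate buffer pH 4.5, 20 min RT; normalized to no-enzyme and enzyme controls.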

A short description of experiment [3]: MultiTox-Fluor Cytotoxicity Assay - LYMP1-002 - Live Cells (AID 955).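 Note: cells exposed to compound for 16 hours.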 Note: potency is the fitted concentration of half-maximal effect. To be noted: LYMP1-002 lymphoblastoid live-cell protease fluorescence viability; series mostly up to 46.1 µM. In outline:
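LYMP1-002 lymphoblastoid cells; 2500 cells/well; 16 hr compound exposure, 37 C; MultiTox-Fluor reagent 60 min RT; live-cell fluorescence Ex/Em=405/510; qHTS concentration-response, Hill-equation AC50; tetraoctylammonium bromide positive control.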

Experiment [4] can be described thus: MultiTox-Fluor Cytotoxicity Assay - LYMP1-003 - Dead Cells (AID 961).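 Note: cells exposed to compound for 16 h at 37 °C; nearly all actives have a fitted effect of over 70% in size.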 Note: potency is the fitted concentration of half-maximal effect. Conditions: LYMP1-003 lymphoblastoid cells, dead-cell protease fluorescence; series mostly up to 92.2 µM. In outline: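 Human lymphoblastoid LYMP1-003 cells (2500/well) were treated with compounds for 16 hr at 37 C in complete medium. Dead-cell protease release was read by bis-AAF-R110 fluorescence (Ex/Em 485/520). AC50 came from Hill fits, normalized to DMSO and 15 uM tetraoctylammonium bromide.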

The nature of experiment [5]: MultiTox-Fluor Cytotoxicity Assay - LYMP1-003 - Live Cells (AID 962).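 Note: cells exposed to compound for 16 hours at 37 °C.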 Note: potency is the fitted concentration of half-maximal effect. Conditions: LYMP1-003 lymphoblastoid cells, MultiTox-Fluor live-cell protease fluorescence; series mostly up to 92.2 µM. In outline:
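Readout: live-cell fluorescence (Ex/Em=405/510) from GF-AFC cleavage after 60 min MultiTox-Fluor reagent at room temperature. Lymphoblastoid LYMP1-003 cells, 16 hr compound treatment, 37 C. Concentration-response fitted to standard Hill equation for AC50.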

The nature of experiment [6]: Cell Viability - LYMP1-003 - Assay at 24 hr (AID 963). Note: potency is the fitted concentration of half-maximal effect. Conditions: LYMP1-003 lymphoblastoid cell viability; series mostly up to 92.2 µM. A digest of the protocol:
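CellTiter-Glo luminescence (intracellular ATP) read after 24 hr, 37 C compound exposure of 2500 LYMP1-003 human lymphoblastoid cells/well in complete medium; qHTS concentration series; AC50 via standard Hill equation.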

A short description of experiment [7]: Cell Viability - LYMP2-003 (AID 965).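 Note: cells exposed to compounds for 24 h before reading; nearly all actives have a fitted effect of over 50% in size.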 Note: potency is the fitted concentration of half-maximal effect. Conditions: LYMP2-003 lymphoblastoid cell viability; series mostly up to 92.2 µM. In outline: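 CellTiter-Glo luminescence (cellular ATP) after 24 h compound exposure at 37 C in complete medium; 2500 cells/well, 5 h settling beforehand. Concentration-response fitted to standard Hill equation for AC50. Tetraoctylammonium bromide served as positive control.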

Experiment [8] in a line: Cell Viability - LYMP2-004 (AID 966). Note: nearly all actives have a fitted effect of over 65% in size. Note: potency is the fitted concentration of half-maximal effect. To be noted: LYMP2-004 lymphoblastoid cell viability, qHTS; series mostly up to 92.2 µM. A digest of the protocol:
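Luminescent ATP read-out (CellTiter-Glo, 30 min RT) after 24 hr compound exposure at 37 C; 2500 lymphoblastoid cells/well, complete medium. Decrease in ATP = cytotoxicity; AC50 from standard Hill model.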

Experiment [9] is described as follows: MultiTox-Fluor Cytotoxicity Assay - LYMP1-002 - Dead Cells (AID 960). Note: nearly all actives have a fitted effect of over 60% in size. Note: potency is the fitted concentration of half-maximal effect. Conditions: LYMP1-002 lymphoblastoid cells, dead-cell protease fluorescence; series mostly up to 46.1 µM. A digest of the protocol:
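Readout: fluorescence at 485/520 from cell-impermeant bis-AAF-R110 cleaved by proteases leaking from damaged cells. LYMP1-002 lymphoblastoid line, 16 hr compound treatment at 37 C, concentration-response in qHTS format; Hill-equation AC50 values.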

Experiment [10] can be described thus: Cell Viability - LYMP1-003 - Assay at 40 hr (AID 964). Note: nearly all actives have a fitted effect of over 60% in size. Note: potency is the fitted concentration of half-maximal effect. To be noted: LYMP1-003 lymphoblastoid viability; series mostly up to 92.2 µM. A digest of the protocol:
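LYMP1-003 lymphoblastoid cells, 2500/well; 5 hr preincubation, 40 hr compound exposure, 37 C; CellTiter-Glo 30 min RT; luminescence; Hill-fit AC50. Positive control tetraoctylammonium bromide.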

Records with an inconclusive call do not appear. Some compounds were tested as several samples or in several runs, with calls that do not always agree. Activity calls are given as the source filed them. Unless noted, calls come from the whole dose curve; as a rule, active = well fitted curve in the direction sought with a large enough effect; inconclusive = small, poorly fitted or top-dose-only effect, or another doubt; inactive = no such curve, though single readings can be large; an effect the other way counts as inactive or inconclusive.

Alpha-galactosidase (Coffea arabica), sequence (Q42656 whole entry, looked up): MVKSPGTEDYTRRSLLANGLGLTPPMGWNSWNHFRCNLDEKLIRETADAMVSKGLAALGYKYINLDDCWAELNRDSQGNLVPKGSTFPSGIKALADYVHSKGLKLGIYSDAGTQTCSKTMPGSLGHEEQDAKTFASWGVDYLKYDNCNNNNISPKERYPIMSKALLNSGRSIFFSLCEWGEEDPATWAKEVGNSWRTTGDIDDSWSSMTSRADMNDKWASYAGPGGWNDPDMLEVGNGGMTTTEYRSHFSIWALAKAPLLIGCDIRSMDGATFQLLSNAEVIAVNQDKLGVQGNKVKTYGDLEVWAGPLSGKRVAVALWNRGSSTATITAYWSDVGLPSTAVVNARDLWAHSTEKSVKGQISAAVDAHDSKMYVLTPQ
Pyruvate kinase PKM (Homo sapiens), sequence (P14618 whole entry, looked up): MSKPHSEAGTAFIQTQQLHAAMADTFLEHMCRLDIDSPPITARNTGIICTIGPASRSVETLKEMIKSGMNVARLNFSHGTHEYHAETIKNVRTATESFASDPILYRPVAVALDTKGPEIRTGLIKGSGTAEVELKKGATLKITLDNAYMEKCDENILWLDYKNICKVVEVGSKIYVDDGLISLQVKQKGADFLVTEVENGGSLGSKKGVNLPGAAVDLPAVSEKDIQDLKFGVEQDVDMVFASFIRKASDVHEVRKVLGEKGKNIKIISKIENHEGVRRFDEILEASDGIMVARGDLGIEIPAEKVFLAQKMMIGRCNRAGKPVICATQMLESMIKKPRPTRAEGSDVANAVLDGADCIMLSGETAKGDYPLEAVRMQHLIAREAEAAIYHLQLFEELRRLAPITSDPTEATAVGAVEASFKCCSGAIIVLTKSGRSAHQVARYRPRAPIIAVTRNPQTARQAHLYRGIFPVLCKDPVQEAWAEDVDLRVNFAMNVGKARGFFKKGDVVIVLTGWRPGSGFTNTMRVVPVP

Take `C[C@H](N)[C@H](O)c1ccc(O)c(O)c1`: the compound was called inactive in experiment [1] and in [2].

Take `CN1[C@@H]2CC[C@H]1CC(OC(=O)c1c[nH]c3ccccc13)C2` (stereo partly specified): the call in [2] was inactive.

`CCCC(C(=O)OCCN(CC)CC)(c1ccccc1)c1ccccc1`: the compound was classed as inactive in experiment [2].

Take `c1cc(CN2CCCCC2)cc(OCCCNc2nc3ccccc3s2)c1`: in experiment [2], the compound was called inactive.

On to `O=C(O)c1cccnc1Nc1cccc(C(F)(F)F)c1`, for which the call in experiment [2] was inactive.

`CN(C)C(=S)SSC(=S)N(C)C`: the Potency in [3] was 10 µM (active); in [4], 12.6 µM (active); in [5], 50.1 µM (active); in experiment [6] it was 15.8 µM (active); in [7], 0.251 µM (active); in experiment [8], 0.251 µM (active).

Take `CNC(=O)Oc1cccc2ccccc12`: the Potency result in experiment [3], in experiment [9], in experiment [4], in experiment [5], in [6] and in [7] was “inactive” each time. For the same compound, the Potency result in experiment [8] is “inactive”.

On to `Clc1ccccc1C(c1ccccc1)(c1ccccc1)n1ccnc1`, for which, in experiment [2], the call was inactive.

Consider `Cc1ccc(C(=O)Nc2ccc(S(=O)(=O)O)c3cc(S(=O)(=O)O)cc(S(=O)(=O)O)c23)cc1NC(=O)c1cccc(NC(=O)Nc2cccc(C(=O)Nc3cc(C(=O)Nc4ccc(S(=O)(=O)O)c5cc(S(=O)(=O)O)cc(S(=O)(=O)O)c45)ccc3C)c2)c1`, for which, in experiment [2], the result was inactive.

On to `O=C(CCCN1CCC(O)(c2cccc(C(F)(F)F)c2)CC1)c1ccc(F)cc1`, for which, in experiment [2], the compound was classed as inactive.

Turning to `COC(=O)C1=CCCN(C)C1`, the compound was called inactive in [1] and in [2].

For `CCCCCCCCCCCC[N+](C)(C)CCOc1ccccc1`, the Potency is 10 µM (active) in [3]; 12.6 µM (active) in experiment [4]; 31.6 µM (active) in experiment [5]; 12.6 µM (active) in experiment [6]; 31.6 µM (active) in experiment [10]; 50.1 µM (active) in experiment [7].

As for `Oc1c(Br)cc(Br)cc1Br`, the Potency entry in experiment [3], in experiment [9], in experiment [4], in [5], in [6] and in [10] was “inactive” in each case. Moreover, the Potency entry in experiment [7] and in experiment [8] was “inactive” throughout.

For the compound `CCc1cccc2c3c([nH]c12)C(CC)(CC(=O)O)OCC3` (stereo unspecified), the compound was called inactive in experiment [2].

Regarding `CN1CCC(=C2c3ccccc3CC(=O)c3sccc32)CC1`, the compound was classed as inactive in [2].

With `c1ccc2nc(N3CCNCC3)ccc2c1`, the outcome in experiment [1] was inactive.

Take `O=C1NCN(c2ccccc2)C12CCN(CCCC(c1ccc(F)cc1)c1ccc(F)cc1)CC2`: in experiment [2], the result was inactive.

For the compound `CN1[C@@H]2CC[C@H]1CC(OC(=O)c1cc(Cl)cc(Cl)c1)C2` (stereo partly specified), the outcome in experiment [1] and in experiment [2] was inactive.

Turning to `CCCCC1C(=O)N(c2ccccc2)N(c2ccccc2)C1=O`, the compound was called inactive in experiment [2].

For `COc1ccccc1N1CCN(CCCNc2cc(=O)n(C)c(=O)n2C)CC1`, the outcome in experiment [2] was inactive.

As for `CN(C(=O)CCCOc1ccc2[nH]c(=O)ccc2c1)C1CCCCC1`, the call in experiment [2] was inactive.

On to `COc1ccc(C(=O)N2CCCC2=O)cc1`, for which the outcome in experiment [1] and in experiment [2] was inactive.

For `C[C@@H]1C[C@@H]([C@H](O)CC2CC(=O)NC(=O)C2)C(=O)[C@@H](C)C1`, the Potency entry in experiment [3] and in experiment [6] was “inactive” each time. For the same compound, the Potency is 50.1 µM (active) and inactive in [4]; 2 µM (active) and inactive in experiment [10].

In the case of `Oc1cc(O)c2c(c1)O[C@H](c1ccc(O)c(O)c1)[C@H](O)C2`, the compound was classed as inactive in [2].

As to `CC1=C(C)C(=O)C(CCCCC#CCCCC#CCO)=C(C)C1=O`, the result in [2] was inactive.

Consider `C=Cc1c(C)c2cc3[nH]c(cc4nc(cc5nc(cc1[nH]2)C(C)=C5CCC(=O)O)C(CCC(=O)O)=C4C)c(C)c3C=C`, for which the compound was called inactive in [2].

With `CCN(CC)CCOCCOC(=O)C1(c2ccccc2)CCCC1`, the compound was classed as inactive in [2].

Regarding `OCc1cc(C(O)CNCCCCCCOCCCCc2ccccc2)ccc1O` (stereo unspecified), the outcome in experiment [2] was inactive.

With `COP(=O)(OC)OC=C(Cl)Cl`, the Potency result in [3], in experiment [9], in experiment [5], in [6] and in experiment [7] was “inactive” throughout. For the same compound, in [10], the Potency was 6.31 µM (active) and inactive.

`COC(=O)C1=C(C)NC(C)=C(C(=O)OC)C1c1ccccc1[N+](=O)[O-]`: the Potency in experiment [3] was 31.6 µM (active); in [4], 50.1 µM (active); in experiment [6] it was 50.1 µM (active); in experiment [10] it was 39.8 µM (active); in experiment [7], 50.1 µM (active); in experiment [8] it was 31.6 µM (active).

In the case of `CCCCCCCCC(=O)NCc1ccc(O)c(OC)c1`, the result in experiment [1] was inactive.

Take `Cc1[nH]c(=O)c(C#N)cc1-c1ccc2nccn2c1`: the result in experiment [2] was inactive.

Take `C(=C\c1ccccc1)/CN1CCN(C(c2ccccc2)c2ccccc2)CC1`: the compound was classed as inactive in [2].

For `O=C(CCl)c1ccc(Cl)cc1Cl`, the Potency in [3] was 7.94 µM (active); in [9], 7.94 µM (active); in experiment [4], 10 µM (active); in experiment [5], 15.8 µM (active); in [6], 20 µM (active); in [10] it was 20 µM (active). The Potency was 10 µM (active) in [7] and 6.31 µM (active) in experiment [8].

On to `O=C(CCNNC(=O)c1ccncc1)NCc1ccccc1`, for which the compound was called inactive in experiment [2].

As to `CN(C)CCCN1c2ccccc2Sc2ccc(C(F)(F)F)cc21`, the outcome in experiment [2] was inactive.

Turning to `O=C(O)c1nn(Cc2ccc(Cl)cc2Cl)c2ccccc12`, the compound was called inactive in [1].

In the case of `NC(=O)CN1CCCC1=O`, the compound was called inactive in experiment [1].

Turning to `C[C@]12CC[C@@H]3c4ccc(O)cc4CC[C@H]3[C@@H]1CCC2=O`, the call in experiment [2] was inactive.

(Values after PubChem BioAssay (NCATS).)
